In PubChem BioAssay (EPA / NIEHS):
Records with an inconclusive call do not appear. Calls of active or inactive are those of the source. The calls were made as follows: active = hit-call score of the fitted dose curve at least 0.9, where 1 is the maximum; inconclusive = response in the unintended direction; inactive = score below 0.9.

Each molecule was assayed against Androgen receptor (Homo sapiens) (UniProt P10275) (assay: ATG_AR_TRANS: Attagene TRANS-FACTORIAL HepG2 Assay for human Androgen Receptor (AR) (AID 2282973)). Conditions: HepG2 Attagene TRANS-FACTORIAL AR reporter transcription.
Outline: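 Chimeric nuclear receptor–Gal4 activity was assessed in human HepG2 hepatocytes after 24 h chemical dosing. Induced reporter mRNA was detected via labelled RT-PCR fragments on capillary electrophoresis, and gain of signal was analysed against DMSO.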

Androgen receptor (Homo sapiens), sequence (P10275 whole entry, looked up, the tested form may be a part): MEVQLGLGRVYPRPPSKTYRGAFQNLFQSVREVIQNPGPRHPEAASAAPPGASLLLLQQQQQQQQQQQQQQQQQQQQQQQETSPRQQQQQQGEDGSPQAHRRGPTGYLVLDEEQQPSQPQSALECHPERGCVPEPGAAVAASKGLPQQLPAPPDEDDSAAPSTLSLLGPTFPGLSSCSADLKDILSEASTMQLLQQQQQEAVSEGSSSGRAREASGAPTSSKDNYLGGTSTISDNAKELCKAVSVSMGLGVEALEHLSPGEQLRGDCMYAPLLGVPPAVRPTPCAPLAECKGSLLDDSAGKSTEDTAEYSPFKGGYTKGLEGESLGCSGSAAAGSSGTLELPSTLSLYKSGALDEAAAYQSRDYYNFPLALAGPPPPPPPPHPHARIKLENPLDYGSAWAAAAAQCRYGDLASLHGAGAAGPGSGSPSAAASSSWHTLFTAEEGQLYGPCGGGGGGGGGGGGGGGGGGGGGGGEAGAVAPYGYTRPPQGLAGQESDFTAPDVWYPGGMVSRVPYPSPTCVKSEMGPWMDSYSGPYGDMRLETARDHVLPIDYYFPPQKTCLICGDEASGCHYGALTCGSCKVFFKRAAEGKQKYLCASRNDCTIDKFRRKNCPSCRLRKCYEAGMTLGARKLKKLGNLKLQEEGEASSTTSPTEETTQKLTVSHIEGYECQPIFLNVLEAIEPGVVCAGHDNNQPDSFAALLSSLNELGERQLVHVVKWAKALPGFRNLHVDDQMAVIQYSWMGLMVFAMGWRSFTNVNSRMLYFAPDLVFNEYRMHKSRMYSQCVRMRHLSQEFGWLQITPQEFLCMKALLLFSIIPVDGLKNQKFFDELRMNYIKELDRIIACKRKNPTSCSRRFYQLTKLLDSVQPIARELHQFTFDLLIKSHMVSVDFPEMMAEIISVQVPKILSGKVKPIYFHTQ

outcome, inactive:
Nc1cc([N+](=O)[O-])ccc1Cl
CC(c1cc2ccccc2s1)N(O)C(N)=O (stereo not drawn)
Cc1ccc(S(=O)(=O)OCC(F)(F)C(F)(F)C(F)(F)C(F)(F)C(F)(F)C(F)F)cc1
CCCCCCOc1ccc(O)cc1
ON(Cc1ccccc1)Cc1ccccc1
O=CC(F)(F)C(F)(F)C(F)(F)F
CCC(C)(C)c1cc(O)c(C(C)(C)CC)cc1O
O=C(Cl)c1ccc(Cl)cc1Cl
OC(O)(C(F)C(O)(O)C(F)(F)F)C(F)(F)F
CC(=O)c1ccc[nH]1
COc1ccc(C(=O)/C(Br)=C\C(=O)O)cc1
O=C(NCc1ncc(C(F)(F)F)cc1Cl)c1c(Cl)cccc1Cl
CC(=O)CC(C)C
